# In publication PMC7862700, “An all-to-all approach to the identification of sequence-specific readers for epigenetic DNA modifications on cytosine”:
# Key:
# Assay in all cases: DAPPL (digital affinity profiling via proximity ligation, sequencing); 10 mM Tris-HCl pH 7.5, 50 mM NaCl, 1 mM DTT, 4% glycerol, room temperature, 30 min; GST-TFs on glutathione beads, 16-mer random dsDNA library, 0.1% formaldehyde crosslink after washing; high values mean tight binding
# Conditions in all cases: protein: recombinant; tags: N-terminal GST; dsDNA, one strand shown
# [1] = molecular target: T1, ELK1 (Homo sapiens, UniProt P19419 1-428)
# T1 sequence: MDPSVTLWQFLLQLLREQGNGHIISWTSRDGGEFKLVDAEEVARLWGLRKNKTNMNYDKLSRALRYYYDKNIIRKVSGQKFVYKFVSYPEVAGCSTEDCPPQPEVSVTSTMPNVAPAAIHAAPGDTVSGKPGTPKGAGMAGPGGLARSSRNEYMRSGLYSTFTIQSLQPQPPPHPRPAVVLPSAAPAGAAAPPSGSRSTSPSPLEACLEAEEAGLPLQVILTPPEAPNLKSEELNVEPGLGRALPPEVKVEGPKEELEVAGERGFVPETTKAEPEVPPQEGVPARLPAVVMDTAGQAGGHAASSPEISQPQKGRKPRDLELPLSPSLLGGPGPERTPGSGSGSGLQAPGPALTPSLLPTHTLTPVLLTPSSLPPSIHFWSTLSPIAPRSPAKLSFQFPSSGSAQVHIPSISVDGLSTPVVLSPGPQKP
# How it was run: (§1)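 Binding signal is each hexamer's read frequency for a factor divided by its frequency in the tag-only sample. The factors were GST-fused human transcription factors from yeast, captured on glutathione beads, DNA-barcoded and pooled with that sample. Pools were incubated with 200 nmole of a random double-stranded 16-mer DNA library in Tris/NaCl/DTT/glycerol buffer at room temperature for 30 min, then washed, crosslinked with 0.1% formaldehyde, proximity-ligated with BsaI/T4 ligase (1 h, 37 °C), PCR-amplified and sequenced on an Illumina NextSeq500.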
# [2] = molecular target: T2, GABPA (Homo sapiens, UniProt Q06546 1-454)
# T2 sequence: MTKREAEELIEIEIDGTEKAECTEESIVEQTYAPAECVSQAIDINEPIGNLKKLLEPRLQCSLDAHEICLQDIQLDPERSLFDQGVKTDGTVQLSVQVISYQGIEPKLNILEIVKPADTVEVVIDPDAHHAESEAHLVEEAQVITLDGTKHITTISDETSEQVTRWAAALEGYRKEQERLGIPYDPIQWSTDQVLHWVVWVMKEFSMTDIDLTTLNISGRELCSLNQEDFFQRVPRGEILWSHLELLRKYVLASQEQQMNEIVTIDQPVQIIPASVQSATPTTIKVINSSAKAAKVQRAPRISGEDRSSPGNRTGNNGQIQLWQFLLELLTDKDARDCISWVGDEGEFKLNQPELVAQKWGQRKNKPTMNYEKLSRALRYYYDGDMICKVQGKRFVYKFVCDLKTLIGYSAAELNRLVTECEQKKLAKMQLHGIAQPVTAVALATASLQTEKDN
# How it was run: as §1
# [3] = molecular target: T3, ERG (Homo sapiens, UniProt P11308 1-479)
# T3 sequence: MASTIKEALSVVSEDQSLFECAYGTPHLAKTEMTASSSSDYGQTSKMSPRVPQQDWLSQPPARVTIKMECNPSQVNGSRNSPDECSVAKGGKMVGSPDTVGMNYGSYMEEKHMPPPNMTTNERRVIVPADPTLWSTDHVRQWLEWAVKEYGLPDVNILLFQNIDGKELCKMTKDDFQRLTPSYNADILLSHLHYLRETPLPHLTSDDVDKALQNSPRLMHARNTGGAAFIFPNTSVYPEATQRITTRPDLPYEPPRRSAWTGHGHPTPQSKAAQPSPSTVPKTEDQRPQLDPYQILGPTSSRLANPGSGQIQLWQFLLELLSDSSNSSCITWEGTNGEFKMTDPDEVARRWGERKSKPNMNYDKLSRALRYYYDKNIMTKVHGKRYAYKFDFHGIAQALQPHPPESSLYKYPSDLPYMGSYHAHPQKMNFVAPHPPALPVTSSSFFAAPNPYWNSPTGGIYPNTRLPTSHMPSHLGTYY
# How it was run: as §1
# [4] = molecular target: ELF1 (Homo sapiens, UniProt P32519 1-619)
# How it was run: as §1
# [5] = molecular target: T4, EHF (Homo sapiens, UniProt Q9NZC4 1-300)
# T4 sequence: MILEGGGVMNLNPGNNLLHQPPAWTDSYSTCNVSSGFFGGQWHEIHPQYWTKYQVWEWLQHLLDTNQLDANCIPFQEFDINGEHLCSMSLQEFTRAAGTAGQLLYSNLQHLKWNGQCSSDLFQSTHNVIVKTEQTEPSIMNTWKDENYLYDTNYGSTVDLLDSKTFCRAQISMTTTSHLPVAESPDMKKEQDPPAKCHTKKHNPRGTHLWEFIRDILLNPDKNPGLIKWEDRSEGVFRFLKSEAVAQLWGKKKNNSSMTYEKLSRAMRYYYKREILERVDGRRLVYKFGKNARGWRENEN
# How it was run: as §1
# [6] = molecular target: SPI1 (Homo sapiens, UniProt P17947 1-270)
# How it was run: as §1
# [7] = molecular target: T5, FEV (Homo sapiens, UniProt Q99581 1-238)
# T5 sequence: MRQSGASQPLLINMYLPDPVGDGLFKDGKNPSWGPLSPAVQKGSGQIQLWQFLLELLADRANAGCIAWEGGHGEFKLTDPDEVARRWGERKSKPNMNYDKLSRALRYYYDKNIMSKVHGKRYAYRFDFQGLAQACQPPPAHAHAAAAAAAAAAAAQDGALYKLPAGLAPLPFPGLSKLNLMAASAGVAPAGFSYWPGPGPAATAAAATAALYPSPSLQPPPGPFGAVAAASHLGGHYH
# How it was run: as §1
# [8] = molecular target: ETV5 (Homo sapiens, UniProt P41161 1-510)
# How it was run: as §1
# [9] = molecular target: ELF4 (Homo sapiens, UniProt Q99607 1-663)
# How it was run: as §1
# [10] = molecular target: T6, ELK4 (Homo sapiens, UniProt P28324-2 1-405)
# T6 sequence: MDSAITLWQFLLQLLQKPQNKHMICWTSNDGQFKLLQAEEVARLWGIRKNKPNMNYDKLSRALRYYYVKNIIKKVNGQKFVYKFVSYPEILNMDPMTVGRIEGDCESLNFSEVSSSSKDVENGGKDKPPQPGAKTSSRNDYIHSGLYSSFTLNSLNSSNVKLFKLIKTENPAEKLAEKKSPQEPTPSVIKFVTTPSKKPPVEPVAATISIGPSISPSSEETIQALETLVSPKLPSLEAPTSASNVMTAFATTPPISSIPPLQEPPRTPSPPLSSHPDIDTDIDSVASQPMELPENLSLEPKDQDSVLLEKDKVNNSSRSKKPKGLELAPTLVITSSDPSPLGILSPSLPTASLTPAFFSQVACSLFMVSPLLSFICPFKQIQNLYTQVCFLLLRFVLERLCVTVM
# How it was run: as §1
# [11] = molecular target: ETV1 (Homo sapiens, UniProt P50549 1-477)
# How it was run: as §1
# [12] = molecular target: T7, ERF (Homo sapiens, UniProt P50548 1-548)
# T7 sequence: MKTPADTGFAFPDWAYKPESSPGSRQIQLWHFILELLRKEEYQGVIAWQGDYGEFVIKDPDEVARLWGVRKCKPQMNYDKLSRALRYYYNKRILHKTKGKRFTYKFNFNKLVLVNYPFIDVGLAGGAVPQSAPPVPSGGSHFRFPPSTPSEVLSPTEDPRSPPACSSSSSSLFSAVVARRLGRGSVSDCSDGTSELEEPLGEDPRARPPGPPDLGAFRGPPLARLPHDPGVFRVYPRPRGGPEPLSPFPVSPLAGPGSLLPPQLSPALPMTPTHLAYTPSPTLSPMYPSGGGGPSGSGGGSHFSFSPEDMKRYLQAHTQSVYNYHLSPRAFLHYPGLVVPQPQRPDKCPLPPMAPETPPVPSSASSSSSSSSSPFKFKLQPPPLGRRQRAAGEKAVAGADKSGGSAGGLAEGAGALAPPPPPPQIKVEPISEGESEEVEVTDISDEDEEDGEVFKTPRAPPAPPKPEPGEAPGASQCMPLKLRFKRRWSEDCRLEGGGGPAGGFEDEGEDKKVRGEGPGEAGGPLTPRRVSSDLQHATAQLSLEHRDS
# How it was run: as §1
# [13] = molecular target: T8, ETV3L (Homo sapiens, UniProt Q6ZN32 1-361)
# T8 sequence: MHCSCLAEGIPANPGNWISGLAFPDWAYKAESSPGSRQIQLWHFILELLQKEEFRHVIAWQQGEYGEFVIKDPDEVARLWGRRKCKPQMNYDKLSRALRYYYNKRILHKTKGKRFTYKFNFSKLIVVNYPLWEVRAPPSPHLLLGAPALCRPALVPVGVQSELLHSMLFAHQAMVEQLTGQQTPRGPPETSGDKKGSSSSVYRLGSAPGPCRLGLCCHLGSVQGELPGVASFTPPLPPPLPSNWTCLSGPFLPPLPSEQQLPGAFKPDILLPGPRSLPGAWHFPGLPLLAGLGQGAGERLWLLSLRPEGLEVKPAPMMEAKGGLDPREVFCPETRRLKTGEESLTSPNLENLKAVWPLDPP
# How it was run: as §1
# [14] = molecular target: T9, ETS2 (Homo sapiens, UniProt P15036 1-469)
# T9 sequence: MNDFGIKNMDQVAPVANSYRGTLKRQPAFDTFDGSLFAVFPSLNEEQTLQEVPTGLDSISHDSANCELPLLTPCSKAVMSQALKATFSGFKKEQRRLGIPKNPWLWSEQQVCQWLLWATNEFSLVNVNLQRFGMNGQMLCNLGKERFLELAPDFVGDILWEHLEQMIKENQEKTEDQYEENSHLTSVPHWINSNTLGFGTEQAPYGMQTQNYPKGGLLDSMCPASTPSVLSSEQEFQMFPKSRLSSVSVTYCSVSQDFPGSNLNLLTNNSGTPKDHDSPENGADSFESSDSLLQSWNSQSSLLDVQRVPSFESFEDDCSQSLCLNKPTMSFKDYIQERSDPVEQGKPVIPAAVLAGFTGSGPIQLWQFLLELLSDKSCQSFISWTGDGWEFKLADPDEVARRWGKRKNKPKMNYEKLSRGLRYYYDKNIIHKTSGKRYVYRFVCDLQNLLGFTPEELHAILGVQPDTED
# How it was run: as §1
# [15] = molecular target: T10, SPDEF (Homo sapiens, UniProt O95238 1-335)
# T10 sequence: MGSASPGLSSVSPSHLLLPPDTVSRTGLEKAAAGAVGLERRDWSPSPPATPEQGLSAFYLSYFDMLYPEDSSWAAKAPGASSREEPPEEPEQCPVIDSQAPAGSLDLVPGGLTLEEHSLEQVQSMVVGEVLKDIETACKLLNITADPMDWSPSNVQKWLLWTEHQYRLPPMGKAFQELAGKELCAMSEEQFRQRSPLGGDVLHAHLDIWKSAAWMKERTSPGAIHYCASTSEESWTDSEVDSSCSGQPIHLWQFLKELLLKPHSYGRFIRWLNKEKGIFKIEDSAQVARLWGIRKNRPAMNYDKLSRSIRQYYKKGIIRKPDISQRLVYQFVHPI
# How it was run: as §1
# [16] = molecular target: T11, ETV7 (Homo sapiens, UniProt Q9Y603 1-341)
# T11 sequence: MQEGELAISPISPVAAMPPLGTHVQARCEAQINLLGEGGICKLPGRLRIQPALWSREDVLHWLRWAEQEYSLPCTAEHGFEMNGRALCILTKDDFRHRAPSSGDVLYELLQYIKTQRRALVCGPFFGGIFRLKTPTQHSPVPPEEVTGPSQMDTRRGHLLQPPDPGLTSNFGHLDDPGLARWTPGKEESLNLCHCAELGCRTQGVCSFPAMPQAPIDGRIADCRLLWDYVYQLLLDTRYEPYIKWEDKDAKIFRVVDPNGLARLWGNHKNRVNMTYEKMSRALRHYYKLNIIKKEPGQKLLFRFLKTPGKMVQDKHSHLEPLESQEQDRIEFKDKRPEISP
# How it was run: as §1
# [17] = molecular target: T12, ETV3 (Homo sapiens, UniProt P41162-2 1-143)
# T12 sequence: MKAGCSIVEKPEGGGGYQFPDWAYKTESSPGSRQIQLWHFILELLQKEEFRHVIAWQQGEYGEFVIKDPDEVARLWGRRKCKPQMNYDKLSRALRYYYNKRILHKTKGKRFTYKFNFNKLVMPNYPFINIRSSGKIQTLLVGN
# How it was run: as §1
# [18] = molecular target: ETV6 (Homo sapiens, UniProt P41212 1-452)
# How it was run: as §1
# ELF4, sequence (Q99607 whole entry): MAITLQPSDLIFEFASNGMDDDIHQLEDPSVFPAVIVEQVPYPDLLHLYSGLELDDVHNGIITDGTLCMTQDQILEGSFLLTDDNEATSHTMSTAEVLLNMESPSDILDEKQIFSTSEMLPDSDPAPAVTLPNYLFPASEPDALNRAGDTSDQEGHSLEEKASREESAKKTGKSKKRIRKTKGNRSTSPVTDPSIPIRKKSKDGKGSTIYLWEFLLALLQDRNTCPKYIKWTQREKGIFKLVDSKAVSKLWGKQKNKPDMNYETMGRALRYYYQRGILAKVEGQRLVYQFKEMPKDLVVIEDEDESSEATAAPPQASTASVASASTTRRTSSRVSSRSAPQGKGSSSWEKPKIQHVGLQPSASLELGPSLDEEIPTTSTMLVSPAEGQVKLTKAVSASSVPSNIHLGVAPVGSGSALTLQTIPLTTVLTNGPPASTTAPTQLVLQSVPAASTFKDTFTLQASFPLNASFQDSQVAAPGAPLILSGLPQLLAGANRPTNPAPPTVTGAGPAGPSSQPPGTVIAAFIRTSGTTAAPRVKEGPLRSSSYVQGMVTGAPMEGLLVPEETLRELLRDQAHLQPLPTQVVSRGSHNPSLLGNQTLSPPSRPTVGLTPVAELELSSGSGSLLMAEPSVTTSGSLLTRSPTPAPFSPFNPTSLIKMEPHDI
# ELF1, sequence (P32519 whole entry): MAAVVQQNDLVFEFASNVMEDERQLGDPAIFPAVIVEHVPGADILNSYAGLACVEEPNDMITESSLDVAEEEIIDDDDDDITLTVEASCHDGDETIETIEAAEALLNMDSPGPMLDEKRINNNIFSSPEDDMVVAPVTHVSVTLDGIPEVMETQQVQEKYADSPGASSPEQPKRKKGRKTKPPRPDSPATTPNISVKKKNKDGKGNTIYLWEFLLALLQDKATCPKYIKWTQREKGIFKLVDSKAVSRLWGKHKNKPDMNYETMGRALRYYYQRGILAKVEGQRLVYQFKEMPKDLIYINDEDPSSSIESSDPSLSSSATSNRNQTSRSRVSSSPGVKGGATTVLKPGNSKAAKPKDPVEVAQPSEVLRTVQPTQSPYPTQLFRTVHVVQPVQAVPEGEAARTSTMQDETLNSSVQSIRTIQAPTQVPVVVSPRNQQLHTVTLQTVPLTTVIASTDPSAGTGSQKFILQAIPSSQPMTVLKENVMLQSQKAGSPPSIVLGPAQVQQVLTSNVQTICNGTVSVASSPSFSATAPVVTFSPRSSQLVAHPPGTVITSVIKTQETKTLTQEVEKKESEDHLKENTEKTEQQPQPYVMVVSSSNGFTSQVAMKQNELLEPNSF
# ETV5, sequence (P41161 whole entry): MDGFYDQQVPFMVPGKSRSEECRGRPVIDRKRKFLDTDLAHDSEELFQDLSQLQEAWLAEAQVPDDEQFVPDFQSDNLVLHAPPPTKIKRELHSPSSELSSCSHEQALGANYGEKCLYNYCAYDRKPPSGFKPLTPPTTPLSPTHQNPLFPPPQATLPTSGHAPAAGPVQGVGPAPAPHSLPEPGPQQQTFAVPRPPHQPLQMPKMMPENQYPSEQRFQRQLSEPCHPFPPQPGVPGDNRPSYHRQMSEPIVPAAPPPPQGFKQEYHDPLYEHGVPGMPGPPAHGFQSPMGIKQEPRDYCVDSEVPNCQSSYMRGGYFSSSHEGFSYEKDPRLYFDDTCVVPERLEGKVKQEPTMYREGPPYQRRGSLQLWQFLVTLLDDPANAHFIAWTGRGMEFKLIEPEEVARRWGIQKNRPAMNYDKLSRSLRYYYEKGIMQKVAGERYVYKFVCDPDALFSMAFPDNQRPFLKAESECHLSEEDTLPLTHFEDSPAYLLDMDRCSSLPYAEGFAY
# ETV6, sequence (P41212 whole entry): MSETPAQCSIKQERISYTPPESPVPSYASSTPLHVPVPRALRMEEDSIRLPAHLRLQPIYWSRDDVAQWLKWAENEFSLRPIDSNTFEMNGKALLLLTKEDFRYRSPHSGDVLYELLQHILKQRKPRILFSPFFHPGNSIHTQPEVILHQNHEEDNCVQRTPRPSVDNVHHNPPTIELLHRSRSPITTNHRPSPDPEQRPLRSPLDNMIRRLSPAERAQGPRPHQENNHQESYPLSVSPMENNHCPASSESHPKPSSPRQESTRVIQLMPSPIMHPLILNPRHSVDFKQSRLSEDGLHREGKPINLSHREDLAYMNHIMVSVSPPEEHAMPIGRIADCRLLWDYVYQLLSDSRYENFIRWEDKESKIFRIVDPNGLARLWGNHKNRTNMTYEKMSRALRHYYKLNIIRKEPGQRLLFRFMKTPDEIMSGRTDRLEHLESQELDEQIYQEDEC
# ETV1, sequence (P50549 whole entry): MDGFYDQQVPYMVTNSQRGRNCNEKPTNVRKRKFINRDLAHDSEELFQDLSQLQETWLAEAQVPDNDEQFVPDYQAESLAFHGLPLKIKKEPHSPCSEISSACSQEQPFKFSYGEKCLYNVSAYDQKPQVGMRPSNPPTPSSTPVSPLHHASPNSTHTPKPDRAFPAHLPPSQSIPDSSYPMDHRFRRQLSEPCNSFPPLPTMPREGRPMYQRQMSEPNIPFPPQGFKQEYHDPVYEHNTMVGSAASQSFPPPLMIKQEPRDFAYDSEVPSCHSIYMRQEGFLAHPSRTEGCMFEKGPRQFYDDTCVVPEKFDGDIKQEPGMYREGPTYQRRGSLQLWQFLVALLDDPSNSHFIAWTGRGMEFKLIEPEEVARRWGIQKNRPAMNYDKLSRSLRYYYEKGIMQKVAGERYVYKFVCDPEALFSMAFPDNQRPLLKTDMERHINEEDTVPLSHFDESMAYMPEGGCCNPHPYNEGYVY
sequence,measurement,setting,value
AGCACA,binding signal,[1],"1.01 fold enrichment (6-mer frequency, TF over GST control)"
same,binding signal,[2],"1.08 fold enrichment (6-mer frequency, TF over GST control)"
same,binding signal,[3],"1.03 fold enrichment (6-mer frequency, TF over GST control)"
same,binding signal,[4],"1.06 fold enrichment (6-mer frequency, TF over GST control)"
same,binding signal,[5],"1.04 fold enrichment (6-mer frequency, TF over GST control)"
same,binding signal,[6],"1.06 fold enrichment (6-mer frequency, TF over GST control)"
same,binding signal,[7],"1.12 fold enrichment (6-mer frequency, TF over GST control)"
same,binding signal,[8],"1.07 fold enrichment (6-mer frequency, TF over GST control)"
same,binding signal,[9],"1.08 fold enrichment (6-mer frequency, TF over GST control)"
same,binding signal,[10],"1.02 fold enrichment (6-mer frequency, TF over GST control)"
same,binding signal,[11],"1.02 fold enrichment (6-mer frequency, TF over GST control)"
same,binding signal,[12],"1.13 fold enrichment (6-mer frequency, TF over GST control)"
same,binding signal,[13],"1.14 fold enrichment (6-mer frequency, TF over GST control)"
same,binding signal,[14],"1.02 fold enrichment (6-mer frequency, TF over GST control)"
same,binding signal,[15],"1.07 fold enrichment (6-mer frequency, TF over GST control)"
same,binding signal,[16],"1.01 fold enrichment (6-mer frequency, TF over GST control)"
same,binding signal,[17],"1.05 fold enrichment (6-mer frequency, TF over GST control)"
same,binding signal,[18],"1.11 fold enrichment (6-mer frequency, TF over GST control)"
